Pin1 inh – blocks the human prolyl isomerase Pin1. Q13526. Pin1 FP peptide displacement, HiFluor488, 10 min. actives 0.009% (n = 390,000). Potency, µM (doses to about 115 µM), for the others: at the highest dose activity, negative = inhibition, actives largely listed as inhibitors; active = well fitted inhibition curve with a large enough effect in the polarisation, with a control signal flat, not every such curve was filed as active; inconclusive = small, poorly fitted or top-dose-only effect, or effect the other way, or a change in a side signal; inactive = no such curve, though single readings can be large or run the other way; the % refers to the polarisation; also: potency is read from the fitted curve at half-maximal effect; % is scaled to controls: 0 for no effect and ±100 for the full control effect
IL-2 act – activators of IL-2. IL-2 activation reporter assay, cell-based qHTS; stimulated with anti-CD3/CD4/CD28 beads; in transgenic mouse T cells. activation, % (series mostly up to about 46 µM). actives 0.065% (n = 360,000); in the data active = activation above about 50%; inconclusive = mostly about 30% to 49%; also: 0% is about no effect
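EGFP and DsRed fluorescence is measured by plate cytometry in unstimulated transgenic mouse T cells exposed to compound for 60 minutes, then stimulated 18 hours at 37 degrees C with anti-CD3/anti-CD4 beads plus anti-CD28.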
USP2a inh – blocks human ubiquitin-specific protease USP2a; USP2 core, Ub-CHOP2 coupled fluorogenic reporter, 485/531; Potency, µM (top dose mostly 38.3 µM), inactives show at the highest dose activity change, negative = inhibition, actives largely listed as inhibitors; actives 0.01% (n = 330,000); AID 463254;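 also: potency is read from the fitted curve at half-maximal effect; plate controls were DMSO wells for no effect and full inhibition by NEM control for full effect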
Target sequence (O75604 whole entry, looked up): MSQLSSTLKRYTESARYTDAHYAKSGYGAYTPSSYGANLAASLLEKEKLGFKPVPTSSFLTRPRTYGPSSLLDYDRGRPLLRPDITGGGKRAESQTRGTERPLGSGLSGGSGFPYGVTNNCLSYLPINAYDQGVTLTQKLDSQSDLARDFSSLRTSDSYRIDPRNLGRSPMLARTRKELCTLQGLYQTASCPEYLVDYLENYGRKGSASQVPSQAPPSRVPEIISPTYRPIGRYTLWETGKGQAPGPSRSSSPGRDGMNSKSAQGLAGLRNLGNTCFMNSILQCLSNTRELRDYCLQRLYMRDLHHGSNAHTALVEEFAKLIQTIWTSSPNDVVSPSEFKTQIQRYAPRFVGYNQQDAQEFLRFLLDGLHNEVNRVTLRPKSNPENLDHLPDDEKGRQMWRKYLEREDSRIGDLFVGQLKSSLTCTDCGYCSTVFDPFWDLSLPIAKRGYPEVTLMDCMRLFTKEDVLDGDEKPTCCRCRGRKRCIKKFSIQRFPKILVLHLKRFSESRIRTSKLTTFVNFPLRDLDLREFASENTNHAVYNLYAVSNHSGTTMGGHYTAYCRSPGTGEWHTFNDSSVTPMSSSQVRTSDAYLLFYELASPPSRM
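Cell-free coupled assay: 10nM USP2 core preincubated 30min RT with compound in Tris-HCl pH 8.0/CaCl2/CHAPS buffer, then 25nM Ub-CHOP2 and 25nM reporter substrate; fluorescence (Ex 485/Em 531) read after 60min RT, normalized to NEM inhibition, concentration-response curves fitted.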
PKM2 act – activators of human pyruvate kinase M2. purified PKM2, Kinase-Glo ATP luminescence, activation; response scale: 0% is enzyme alone, no compound. Potency, µM (top dose mostly 57.5 µM), without a hit: top-dose activation, usual class: activators. actives 0.34% (n = 260,000). P14618. AID 1631; also: potency is read from the fitted curve at half-maximal effect; % is scaled to controls: 0 for no effect and ±100 for the full control effect; nearly all actives have a fitted effect of over 55% in size
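Purified hPK-M2 (>95%) run at intermediate activity with 0.1 mM ADP and 0.5 mM PEP in 50 mM imidazole pH 7.2, KCl, MgCl2; 1 h room temperature. ATP formed read by Kinase-Glo luminescence; normalized to uninhibited and no-enzyme controls.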
Integrin act MD – activators of alpha7 integrin expression for muscular dystrophy. alpha7betagal myoblasts, beta-gal FDG fluorescence, 48 h. Potency, µM (top dose mostly 38.3 µM), without a hit: top-dose activation, actives largely listed as activators. actives 0.064% (n = 350,000). AID 624291;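 also: potency is read from the fitted curve at half-maximal effect; 100% = response of the positive control SU9516; nearly all actives have a fitted effect of over 60% in size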
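Alpha7betagal+/- myoblasts (passage 13) were plated 16-24 hr, then exposed to compounds (1:260 dilution of DMSO stock) for 48 hours at 37C. After MPER lysis, β-galactosidase reporter activity was read as FDG fluorescence (ex 480/em 540) after 30 minutes.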
ClpP mod – qHTS Assay for Activators of ClpP. Potency, µM (titrated, usually from 57.5 µM), for the others: at the top dose activity change, negative = active. purified B. subtilis ClpP, FRET peptide cleavage, 20 min. ATP-dependent Clp protease proteolytic subunit (Bacillus subtilis (strain 168)), P80244. actives 1.9% (n = 340,000); active = well fitted falling curve with a large enough effect; inconclusive = small, poorly fitted or top-dose-only effect; inactive = no such curve, though single readings can be large or run the other way; also: potency is read from the fitted curve at half-maximal effect; the source files actives as falling curves though it sought activators and does not explain the sign; nearly all actives have a fitted effect of over 65% in size
Target sequence (P80244 whole entry, looked up): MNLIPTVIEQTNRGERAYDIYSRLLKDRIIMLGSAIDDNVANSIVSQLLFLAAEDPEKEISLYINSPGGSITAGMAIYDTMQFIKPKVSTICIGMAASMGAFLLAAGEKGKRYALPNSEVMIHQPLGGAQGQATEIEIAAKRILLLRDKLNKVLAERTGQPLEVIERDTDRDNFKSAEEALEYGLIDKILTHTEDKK
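ClpP 10 microg/mL final, pH 8 Tris/KCl buffer with BSA, glycerol, Tween-20; compound pinned in; FRET-FV substrate; RT 20 min; Ex320/Em430; ΔFRET vs ADEP 5.8 microM, DMSO, no enzyme.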
Numbers without * were called inactive; ? = inconclusive; · = no result shown; ! = repeats disagree; [ ] = another dose, or the depositor's remark. An excerpt weighted towards active compounds, which were near 1.9% of everything screened. Unless noted, calls follow the shape of the dose curve; as a rule, active = well fitted curve in the direction sought with a large enough effect; inconclusive = small, poorly fitted or top-dose-only effect, or another doubt; inactive = no such curve, though single readings can be large; an effect the other way counts as inactive or inconclusive.

SMILES	Pin1 inh	IL-2 act	USP2a inh	PKM2 act	Integrin act MD	ClpP mod
O=c1[nH]/c(=C/c2ccc3c(c2)OCO3)c(=O)[nH]/c1=C\c1ccc2c(c1)OCO2	·	·	·	·	·	0.5%
C#CCOCCOCCOCCNc1nc(N2CCN(C(=O)CCCCCCCCCCNC(=O)[C@@H](CCC(=O)O)n3cc(CCCCCN)nn3)CC2)nc(N2CCN(C(=O)CCCCCCCCCCNC(=O)[C@H]([C@@H](C)CC)n3cc(CCCCCN)nn3)CC2)n1	-1.1%	-0.3	?	·	-30.6%	1.1%
CC1(C)CC(=O)C2=C(C1)c1c(ccc3ccccc13)NC2c1ccco1 (stereo not given)	-0.9%	-0.6	-12.9%	5.9%	-18.1%	25.1µM*
CCOc1ccc(-c2cc(C(=O)N3CCC(C)CC3)c3ccccc3n2)cc1	-2.7%	-0.8	·	·	-1.6%	31.6µM*
N#CC1(C#N)C(c2ccccc2)OC23CCCCC2C1(C#N)C(=N)O3 (stereo not given)	?	0.7	21.1%	0.2%	-21.2%	14.1µM*
O=C(OCC#CCSc1nnc(-c2cccc3ccccc23)o1)C1CCCC1	2.1%	·	·	·	·	·
COc1cc(Cl)c(CC(=O)NO)cc1OC	·	·	·	·	·	1.8%
COc1ccc(/C=C2\SC(=S)N(CCCC(=O)N3CCN(C)CC3)C2=O)cc1OC	-4.1%	0.2	·	·	-5.3%	·
CCOC(=O)c1c(N)n(CCOC(=O)c2cccs2)c2nc3ccccc3nc12	1.4%	5.6	4.1%	5.8%	17.3%	7.94µM*
CCC(=O)Nc1nc2nc(-c3ccccc3)cc(-c3ccccc3)n2n1	-0.1%	-0.4	-0.4%	-0.4%	6.4%	3.4%
CCOc1ccc(C=Nc2ccc(/C=C/c3ccnc4ccccc34)cc2)cc1OCC	·	·	·	·	·	-5.5%
CCCCCNC(=O)c1ccc2c(=O)n(CCOC)c(=O)[nH]c2c1	-1.4%	2.2	-2.0%	-7.8%	-7.7%	?
CSc1ccccc1-c1nnc(-c2ccc(Cl)c(Cl)c2)o1	-7.6%	-2.9	-0.8%	-4.8%	23.9%	?
O=c1oc2ccc(Br)cc2cc1-c1nc(-c2ccccc2)no1	-0.2%	·	·	·	·	0.6%
Cc1ccc2nc(-c3cccc(Br)c3)cc(C(=O)NCC3CCCO3)c2c1 (stereo not given)	11.1%	-2.3	0.5%	-1.4%	1.6%	14.1µM*
CCOc1ccc2oc(C(=O)O)c(C)c2c1	-0.1%	2.9	4.2%	-0.6%	13.0%	·
CCOc1ccc(CNc2ccc3c(c2)ncn3C)cc1	-6.7%	-1.7	-1.8%	4.6%	-38.9%	31.6µM*
CN(C)/C=N/c1nccc(-c2cccs2)n1	2.5%	-1.0	-0.3%	-1.0%	8.91µM*	·
COc1ccc(O)c(C(=O)c2cnc3nc4ccccc4n3c2)c1	17.8%	-0.1	0.9%	8.5%	-5.2%	28.2µM*
Cc1csc(SCC(=O)c2ccc(S(=O)(=O)N3CCOCC3)cc2)n1	?	-3.1	-0.4%	28.2µM*	3.3%	0.9%
Cc1cc(N2CCOCC2)nc2ccc(NC(=O)CCC(=O)N3CCN(c4ccccc4)CC3)cc12	0.2%	0.0	1.0%	1.6%	-13.9%	·
Cc1c(Br)cccc1NC(=O)c1sccc1-n1cccc1	3.2%	2.1	-7.6%	-4.5%	13.8%	8.91µM*
CCOC(=O)C1=C(CC)Nc2ccccc2N=C1NC(=O)c1ccc(C)c(S(=O)(=O)N2CCOCC2)c1	8.1%	-2.4	1.4%	·	-22.4%	3.3%
O=C(NC1CCCc2ccccc21)c1cnn2c1NC(=C1CC1)C=C2C(F)F (stereo not given)	·	·	·	·	·	0.8%
O=C(Nc1ccc(/C=C/c2nc3ccccc3o2)cc1)c1c(F)cccc1F	20.6%	0.4	0.2%	-8.4%	-38.3%	?
SMILES	Pin1 inh	IL-2 act	USP2a inh	PKM2 act	Integrin act MD	ClpP mod
COc1ccc(CN(Cc2ccccc2)C(=O)C2CC2)cc1COc1ccc(NC(C)=O)cc1	?	·	·	·	·	-4.7%
Cc1cc2c(s1)c1cnn(Cc3cccc(C(F)(F)F)c3F)c(=O)c1n2C	-7.3%	·	·	·	·	·
CC1(C)CC2CC(C)(CN2C(=O)COC(=O)c2ccc(Cl)cc2N)C1 (stereo not given)	6.5%	-0.2	0.9%	-0.9%	17.6%	28.2µM*
CCNc1cc(S(=O)(=O)C(F)(F)F)ccc1N	0.8%	-0.1	-0.8%	-2.0%	-14.7%	1.2%
O=CC(=O)c1ccc(F)cc1	·	·	·	·	·	4.0%
O=C(OC[C@H]1O[C@@H](OC(=O)c2cc(O)c(O)c(OC(=O)c3cc(O)c(O)c(O)c3)c2)[C@H](OC(=O)c2cc(O)c(O)c(OC(=O)c3cc(O)c(O)c(O)c3)c2)[C@@H](OC(=O)c2cc(O)c(O)c(OC(=O)c3cc(O)c(O)c(O)c3)c2)[C@@H]1OC(=O)c1cc(O)c(O)c(OC(=O)c2cc(O)c(O)c(O)c2)c1)c1cc(O)c(O)c(OC(=O)c2cc(O)c(O)c(O)c2)c1	·	·	5.01µM*	·	·	-6.6%
COc1cc([C@H]2c3[nH]c4ccccc4c3C[C@H]3C(=O)N4[C@@H](c5cc(OC)c(OC)c(OC)c5)c5[nH]c6ccccc6c5C[C@H]4C(=O)N23)cc(OC)c1OC	26.4%	-0.2	-0.7%	-1.1%	-0.7%	30.1%
COc1ccc2oc(C(=O)OCC(=O)Nc3cccc(S(=O)(=O)N4CCOCC4)c3)c(C)c2c1	19.5%	0.4	2.5%	·	-6.7%	·
CCN1CCN(S(=O)(=O)c2ccc(Cl)c(C(=O)NC(C)c3ccccc3Cl)c2)CC1 (stereo not given)	7.8%	1.5	0.8%	·	13.9%	35.5µM*
COC(=O)c1ccc2c(=O)n(CCCCCC(=O)O)c(=O)[nH]c2c1	0.1%	-2.7	0.0%	2.4%	14.6%	28.2µM*
Cc1ccc2nc(-c3ccc(NC(=O)CN4C(=O)NC(C)(c5ccc(OC(F)F)cc5)C4=O)cc3)sc2c1 (stereo not given)	2.5%	-1.1	4.7%	-13.2%	-44.5%	14.1µM*
Cc1ccc2nc(-c3ccc(NC(=O)COC(=O)c4cncc(Br)c4)cc3)sc2c1	30.5%	1.5	3.7%	-1.3%	-11.7%	·
Cc1cc(C)cc(Cn2ncc3c4sc(C)cc4n(C)c3c2=O)c1	-3.0%	·	·	·	·	·
CCc1nc(N2CCCC2)c(C#N)c2c1CCCC2	-1.9%	0.7	-2.6%	0.4%	-1.3%	20µM*
COc1ccc(CNC(=O)c2cc3cc4ccc(C)cc4nc3o2)cc1	4.7%	·	·	·	·	-13.5%
CCC(C)NC(=O)NC1C(NC(=O)NC(C)CC)N(C)C(=O)N1C (stereo not given)	-20.5%	-0.6	4.8%	1.0%	1.2%	-1.5%
C=CCN1C(=O)[C@@H]2Cc3c([nH]c4ccccc34)C(c3cc(OC)c(OC)c(OC)c3)N2C1=S (stereo not given in full)	?	104.5*	10.3%	·	-46.6%	-3.3%
Cc1ccc(NC(=O)COc2ccccc2C(=O)Nc2ccccc2)cc1	·	·	·	·	·	-3.4%
O=S(=O)(c1ccc(C(F)(F)F)cc1)N1CCN(c2nc(-c3ccccc3)nc3ccccc23)CC1	23.6%	·	·	·	·	?
O=C(c1ccccc1)C(CCc1ccccn1)CCc1ccccn1	-5.1%	-0.4	·	·	26.5%	3.55µM*

Compound activity as filed in PubChem BioAssay.
